In PubChem BioAssay (NCATS):
Results filed as inconclusive are left out. A call without a number means that no potency is given here. Values without a mark were called inactive. Calls of active or inactive are those of the source. The call rests on the fitted dose curve; in most records, active means well fitted activation curve with a large enough effect; inconclusive means small, poorly fitted or top-dose-only effect; inactive means flat fitted curve, though single readings scatter.
Potency means the concentration at half of the fitted maximal effect.

Each compound was assayed against Nuclear receptor subfamily 1 group I member 2 (Homo sapiens) (UniProt O75469) (assay: Dual reporter qHTS for agonist of Pregnane X Receptor (hPXR) against the NCATS DSHEA and TCM libraries: Luminescence readout (AID 1920059)). Conditions: hPXR dual reporter cells, luciferase luminescence agonist; series mostly up to 40 µM.
Sequence of Nuclear receptor subfamily 1 group I member 2 (Homo sapiens) (O75469 whole entry, looked up): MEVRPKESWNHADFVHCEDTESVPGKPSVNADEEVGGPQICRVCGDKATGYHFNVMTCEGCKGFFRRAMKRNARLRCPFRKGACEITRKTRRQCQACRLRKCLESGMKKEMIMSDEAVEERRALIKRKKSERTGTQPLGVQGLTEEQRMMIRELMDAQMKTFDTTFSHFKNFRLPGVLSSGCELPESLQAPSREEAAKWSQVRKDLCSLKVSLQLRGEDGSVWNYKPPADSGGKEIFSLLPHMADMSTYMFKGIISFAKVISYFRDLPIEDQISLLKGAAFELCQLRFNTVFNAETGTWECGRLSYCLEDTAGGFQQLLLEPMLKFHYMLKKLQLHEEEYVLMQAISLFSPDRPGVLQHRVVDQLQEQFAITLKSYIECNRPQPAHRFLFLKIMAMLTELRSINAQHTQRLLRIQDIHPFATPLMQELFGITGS
Text: Assay Development and Screening Technology Laboratory (ADST)
National Center for Advancing Translational Sciences (NCATS), Rockville, MD
National Institute of Health (NIH), Bethesda, Maryland
Dietary Supplements and Natural Products have minor oversight of their safety and efficacy. We assembled a collection of Dietary Supplements and Natural Products (DSNP) as well as Traditional Chinese Medicinal (TCM) Plant extracts, which were screened against an in vitro panel of assays, including a liver cytochrome p450 enzyme panel, CAR/PXR signaling pathways, and P-gp transporter assays, to assess their activity. This pipeline facilitated the interrogation of Natural Product-Drug Interaction (NaPDI) through prominent metabolizing pathways. In addition, we compared the activity profiles of the DSNP/TCM substances with those of an approved drug collection. Many of the approved drugs have well-annotated mechanisms of action (MOA) while the MOAs for most of the DSNP and TCM samples remain unknown. Based on the premise that compounds with similar activity profiles tend to share similar targets or MOA, we clustered the library activity profiles to identify overlap with the NCATS Pharmaceutical Collection to predict the MOAs of the DSNP/TCM substances. Overall, we highlight four significant bioactivity profiles (measured by p-values) as examples of this prediction. To assess broad cytotoxicity, we employed screening against a HepG2 cell line. In addition, transporter-mediated drug interactions are utilized in the characterization of DDIs using a P-glycoprotein (P-gp) assays. To profile potential P-gp activity, a differential cell viability was measured against two cell lines: a parental KB-3-1 human cervical adenocarcinoma cell line and the drug-resistant subline KB-8-5-11 that overexpresses P-gp.
To this end, we profiled both collections for potential CAR and/or PXR activity, employing a previously published 1536-well qHTS assay.
[1] Lee TD, et al. A High-Throughput Screen of a Library of Therapeutics Identifies Cytotoxic Substrates of P-glycoprotein. Mol Pharmacol. Nov 2019;96(5):629-640. doi:10.1124/mol.119.115964
For PXR luciferase reporter gene assays, we used hPXR-LucHepG2cells provided by Dr. Taosheng Chen (Department of Chemical Biology and Therapeutics, St. Jude Children's Research Hospital). Cells were cultured in EMEM supplemented with 10% fetal bovine serum, 100U/mL penicillin and 100ug/mL streptomycin, and 500ug/mL of geneticin.
PROTOCOL TABLE (as described by Inglese J, Shamu CE and Guy RK. 2007)
SEQUENCE No. (e.g., 1, 2, 3, etc.); […] (e.g., Cells, Incubation, Reagent, etc.); VALUE; DESCRIPTION.
1; Cells; 5 uL; hPXR-LucHepG2; white solid-bottom Greiner plate.
2; Incubation; 5h; 37C, 95% humidity, 5% CO2
3; Compounds and control; 23 nL; Kalypsis pintool (Wako USA).
4; Reagent; 1uL; rifampicin (RIF) in the antagonist mode.
6; Reagent; 1 uL; CellTiter-Fluor detection reagent.
7; Incubation; 1 hr; 37C, 5% CO2.
8; Read; Fluorescence; ViewLux plate reader.
9; Reagent; 4 uL; ONE-Glo Luciferase detection reagent.
10; Incubation; 30 min; room temperature.
11; Read; Luminescence; ViewLux plate reader.
NOTES (numbers refer to Sequence numbers above)
1. Briefly, 5uL of hPXR-LucHepG2 cells in phenol red-free DMEM containing 5% charcoal-stripped FBS, 1 mM sodium pyruvate (Invitrogen), 2 mM L-glutamine (Invitrogen), and 100 U/mL penicillin and 100ug/mL streptomycin were dispensed using a BioRAPTR FRD at 4 x 10^5cells/mL (2000cells/well) in tissue culture-treated 1536-well white assay plates (GreinerBio-One).
2. Plates were incubated for 5h at 37C, 95% humidity, and 5% CO2 to allow for cell attachment.
3. Compounds (final concentration for most substances ranged from 15.6 nM to 45.9uM), positive control rifampicin (RIF; final concentration range of 2.8 nM to 92uM for the agonist mode), and cytotoxicity control tetraoctyl ammonium bromide (final concentration of 92uM) were transferred (23 nL) via pintool (Wako Automation).
4-5. […]
`O=C(/C=C/c1ccc(O)c(O)c1)O[C@@H]1CC(C(=O)O)=C[C@@H](O)[C@H]1O` was tested, and the Potency was “inactive”.
With `C=C1CC[C@H]2C[C@@H]1C2(C)C` the Potency was “inactive”.
In the case of `C=C1C[C@@]23CC[C@H]4[C@](C)(CCC[C@]4(C)C(=O)O[C@@H]4O[C@H](CO)[C@@H](O)[C@H](O)[C@H]4O)[C@@H]2CC[C@]1(O[C@H]1O[C@@H](CO)[C@H](O)[C@@H](O)[C@@H]1O)C3`, the Potency is reported as “inactive”.
With `O=C(/C=C/c1ccc(O)c(O)c1)O[C@@H]1CC(O)(C(=O)O)C[C@@H](OC(=O)/C=C/c2ccc(O)c(O)c2)C1O` (stereo not given in full) the Potency was “inactive”.
With `C=C1C[C@@]23CC[C@H]4[C@@](C)(CCC[C@@]4(C)C(=O)O[C@@H]4O[C@H](CO)[C@@H](O)[C@H](O)[C@H]4O[C@@H]4O[C@H](CO)[C@@H](O)[C@H](O)[C@H]4O)[C@@H]2CC[C@]1(O[C@@H]1O[C@H](CO)[C@@H](O)[C@H](O)[C@H]1O[C@@H]1O[C@H](CO)[C@@H](O)[C@H](O)[C@H]1O)C3` the Potency was “inactive”.
Compound `CCCCCCCCCCCCCCCCCCCCCCCCCCCCCCO` has an activation of -7.37% [at 5 µM].
In the case of `CCCCCC/C=C/CCCCCCCCCC(=O)O`, the Potency is reported as “inactive”.
With `CC(C)=CCC[C@](C)(O[C@@H]1O[C@H](CO)[C@@H](O)[C@H](O)[C@H]1O)[C@H]1CC[C@]2(C)[C@@H]1[C@H](O)C[C@@H]1[C@@]3(C)CC[C@H](O)C(C)(C)[C@@H]3[C@@H](O[C@@H]3O[C@H](CO)[C@@H](O)[C@H](O)[C@H]3O[C@@H]3O[C@@H](C)[C@H](O)[C@@H](O)[C@H]3O)C[C@]12C` the Potency was “inactive”.
For `C=C1CC/C=C(/C)CC[C@@H]2[C@@H]1CC2(C)C`, the Potency was “inactive”.
With `CCCCCCCC/C=C\CCCCCCCCCCCC(=O)O` the Potency was “inactive”.
`CC(C)c1ccc(C=O)cc1` was tested, and the Potency was “inactive”.
`CC(C)(O)[C@@H]1CC[C@](C)([C@H]2[C@@H](O)C[C@@]3(C)[C@@H]4C[C@H](O)[C@H]5C(C)(C)[C@@H](O[C@@H]6OC[C@@H](O)[C@H](O)[C@H]6O[C@@H]6O[C@H](CO)[C@@H](O)[C@H](O)[C@H]6O)CC[C@@]56C[C@@]46CC[C@]23C)O1` was tested, and the Potency was “inactive”.
For `COc1ccc(-c2coc3cc(O[C@@H]4O[C@H](CO)[C@@H](O)[C@H](O)[C@H]4O)ccc3c2=O)cc1`, the Potency was “inactive”.
For `Cc1ncc(COP(=O)(O)O)c(C)c1O`, the Potency was “inactive”.
`CC(C)=CCC[C@](C)(O[C@@H]1O[C@H](CO)[C@@H](O)[C@H](O)[C@H]1O)[C@H]1CC[C@]2(C)[C@@H]1[C@H](O)C[C@@H]1[C@@]3(C)CC[C@H](O)C(C)(C)[C@@H]3[C@@H](O[C@@H]3O[C@H](CO)[C@@H](O)[C@H](O)[C@H]3O)C[C@]12C` was tested, and the Potency was “inactive”.
For `CC(C)[C@H](C)CC[C@@H](C)[C@H]1CC[C@H]2[C@@H]3CC=C4C[C@@H](O)CC[C@]4(C)[C@H]3CC[C@]12C`, the Potency was “inactive”.
With `O=C(OC[C@H]1O[C@@H](OC(=O)c2cc(O)c(O)c(O)c2)[C@H](OC(=O)c2cc(O)c(O)c(O)c2)[C@@H](OC(=O)c2cc(O)c(O)c(O)c2)[C@@H]1O)c1cc(O)c(O)c(O)c1` the Potency was “inactive”.
For `CC(=O)OC/C=C/c1ccccc1`, the Potency was “inactive”.
For `O=c1cc(-c2ccc(O)c(O)c2)oc2cc(O[C@@H]3O[C@@H](CO)[C@@H](O)[C@@H](O)[C@H]3O)cc(O)c12`, the Potency was “inactive”.
`CCCCCCCC/C=C/CCCCCCCC(=O)O` was tested, and the Potency was “inactive”.
For `CCCCCCCCCCCCCC(=O)OCC(O)CO` (stereo not given), the Potency was “inactive”.
In the case of `O=C(/C=C/c1ccc(O)c(O)c1)O[C@@H]1C[C@](O)(C(=O)O)C[C@@H](O)[C@H]1O`, the Potency is reported as “inactive”.
`CC1(C)CC[C@]2(C(=O)O)CC[C@]3(C)C(=CCC4[C@@]5(C)CC[C@H](O)[C@@](C)(CO)C5CC[C@]43C)[C@H]2C1` (stereo not given in full) was tested, and the Potency was “inactive”.
For `O=C(/C=C/c1ccc(O)c2c1[C@H](C(=O)O)[C@@H](c1ccc(O)c(O)c1)O2)O[C@H](Cc1ccc(O)c(O)c1)C(=O)O`, the Potency was “inactive”.
`O=C(O)CC(O)(C(=O)O)C(O)C(=O)O` (stereo not given) was tested, and the Potency was “inactive”.
With `C=C(C)C1CC=C(C)C(O)C1` (stereo not given) the Potency was “inactive”.
`CCCCCCCCCCCCCC(=O)O` was tested, and the Potency was “inactive”.
In the case of `O=C(/C=C/c1ccc(O)c(O)c1)O[C@H]1[C@H](O)C[C@](O)(C(=O)O)C[C@H]1OC(=O)/C=C/c1ccc(O)c(O)c1`, the Potency is reported as “inactive”.
For `O=C(O)c1ccccc1`, the Potency was “inactive”.
For `C[C@@H]1OC(O[C@H]2[C@H](O)[C@@H](O)[C@H](OC[C@H]3O[C@@H](OC(=O)[C@]45CCC(C)(C)C[C@@H]4C4=CCC6[C@@]7(C)CC[C@H](OC8OC[C@H](O)[C@H](O)[C@H]8OC8O[C@@H](C)[C@H](O)[C@@H](O)[C@H]8O)[C@@](C)(CO)C7CC[C@@]6(C)[C@]4(C)CC5)[C@H](O)[C@@H](O)[C@@H]3O)O[C@@H]2CO)[C@H](O)[C@H](O)[C@H]1O` (stereo not given in full), the Potency was “inactive”.
With `C[C@@H]1O[C@@H](OC[C@H]2OC(Oc3c(-c4ccc(O)c(O)c4)oc4cc(O)cc(O)c4c3=O)[C@H](O)[C@@H](O)[C@@H]2O)[C@H](O)[C@H](O)[C@H]1O` (stereo not given in full) the Potency was “inactive”.
`O[C@@H]1[C@@H](O)[C@H](OC/C=C/c2ccccc2)O[C@H](CO[C@@H]2OC[C@H](O)[C@H](O)[C@H]2O)[C@H]1O` was tested, and the Potency was “inactive”.
`C=CCc1ccc(OC)c(OC)c1` was tested, and the Potency was “inactive”.
With `Cc1ccc(C(C)C)cc1` the Potency was “inactive”.
For `COc1cc(-c2oc3cc(O)cc(O)c3c(=O)c2O)ccc1O`, the Potency was “inactive”.
`CC(C)=CCC[C@](C)(OC1OC(COC2OCC(O)C(O)C2O)C(O)C(O)C1O)[C@H]1CC[C@]2(C)[C@@H]1[C@H](O)C[C@@H]1[C@@]3(C)CC[C@H](OC4OC(CO)C(O)C(O)C4OC4OC(CO)C(O)C(O)C4O)C(C)(C)[C@@H]3CC[C@]12C` (stereo not given in full) was tested, and the Potency was “inactive”.
With `Cc1ccc(O)c(O)c1` the Potency was 50.1 µM (active).
With `CC[C@H](CC[C@@H](C)[C@H]1CCC2C3CCC4C[C@@H](O)CC[C@]4(C)C3CC[C@@]21C)C(C)C` (stereo not given in full) the Potency was “inactive”.
In the case of `CC(C)=CCCC(C)=CCCC(C)=CCCC=C(C)CCC=C(C)CCC=C(C)C`, the Potency is reported as “inactive”.
For `C=CC(=C)CCC=C(C)C`, the Potency was “inactive”.
